Inconclusive results are not listed. Activity calls are given as the source filed them. Calls follow the shape of the dose curve; as a rule, active = well fitted cell-killing curve with a large enough effect; inconclusive = small, poorly fitted or top-dose-only effect; inactive = flat fitted curve, though single readings scatter.
Assay: qHTS of pediatric cancer cell lines to identify multiple opportunities for drug repurposing: Confirmatory screen for A673 cells (AID 1347110);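 also: cells exposed to compound for 48 h before the viability read; nearly all actives have a fitted effect of over 65% in size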
Conditions: A673 Ewing sarcoma cell viability; series mostly up to 45.9 µM
Summary of the method: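 A673 cells seeded at 500-1,000 cells/well, rested 5 h, then dosed; primary MIPE 11-point (0.78 nM to 46 µM), NPC (0.59 nM to 46 µM); confirmatory 11-point. CellTiter-Glo luminescence after 48 h.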
Potency is read from the fitted curve at half-maximal effect.

Row | SMILES | Potency
1 | NC(=O)CC[C@@H]1NC(=O)[C@H](Cc2ccccc2)NC(=O)[C@H](Cc2ccc(O)cc2)NC(=O)CCSSC[C@@H](C(=O)N2CCC[C@H]2C(=O)N[C@@H](CCCN=C(N)N)C(=O)NCC(N)=O)NC(=O)[C@H](CC(N)=O)NC1=O | inactive
2 | C[C@H]1C[C@H]2[C@@H]3CCC4=CC(=O)C=C[C@]4(C)[C@@]3(Cl)[C@@H](O)C[C@]2(C)[C@@]1(O)C(=O)CO | 18.5 µM (active)
3 | CCCCC(CC)CN=C(N)NC(N)=NCCCCCCN=C(N)NC(N)=NCC(CC)CCCC (stereo not given) | 3.29 µM (active)
4 | C[C@]12C=CC(=O)C=C1[C@@H](F)C[C@@H]1[C@@H]2[C@@H](O)C[C@@]2(C)[C@H]1CC[C@]2(O)C(=O)CO | inactive
5 | CC(C)(C(=O)c1cccnc1)c1cccnc1 | 0.369 µM (active)

Reference: PubChem BioAssay (NCATS)
